Rows were chosen to be rich in hits. Some 4% of all compounds tested hit in one or more screens of this group.
Rv3671c protease: inhibits the M. tuberculosis serine protease Rv3671c; P9WHR9; inhibition, % at 5.96 µM; 320,000 tested, 0.048% active; in the data active = inhibition above about 38%;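 also: extracellular domain of Rv3671c used as enzyme; 0% = enzyme with DMSO and 100% = no enzyme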
GDH-TPI counter-1: counter-screen for M. tuberculosis FBA inhibitors: GDH-TPI coupled enzymes; GDH-TPI coupled enzyme counterscreen, NADH absorbance; inhibition, % at 4.8 µM; 360,000 tested, 1.2% active; AID 588335; in the data active = inhibition above about 30%;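 also: 0% = DMSO wells and 100% = wells lacking the enzyme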
RecA intein inh: blocks M. tuberculosis RecA intein splicing. P9WHJ3. AID 2221. 290,000 tested, 0.75% active. cell-free RecA intein splicing, fluorescence. inhibition, % (no concentration beside the values); in the data active = inhibition above about 30%;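 also: 0% = vehicle wells and 100% = reference inhibitor control wells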
UGM FP inh: blocks M. tuberculosis UGM enzyme; inhibition, % at 10 µM; AID 504406; purified UGM, fluorescence polarization probe displacement; P9WIQ1; 320,000 tested, 0.06% active; in the data active = inhibition above about 10%, passing the limit was not always enough
FBA Mtb inh: inhibits M. tuberculosis FBA enzyme. P9WQA3. purified M. tuberculosis FBA, fluorescence read-out. inhibition, % at 1 µM. 360,000 tested, 2.3% active;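 also: 0% = vehicle and 100% = reference inhibitor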
Mtb bLac sens: beta-lactam sensitization of Mtb H37Rv; 330,000 tested, 0.27% active; M. tuberculosis H37Rv growth with meropenem, percent inhibition; AID 434955; inhibition, % at 25 µM; call rule not given here;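 also: growth measured after seven days incubation then overnight dye step; 0% = bacteria only wells and 100% = bacteria with antibiotic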
Mtb FBA confirm: confirmation of M. tuberculosis fructose-bisphosphate aldolase inhibitors; 5,600 tested, 78% active; purified M. tuberculosis FBA, fluorescence read-out; inhibition, % at 1 µM; shares compounds with FBA Mtb inh;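 also: 0% = vehicle wells and 100% = reference inhibitor wells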
GDH-TPI counter-2: GDH-TPI inhibition counter-screen for FBA inhibitors; GDH-TPI coupled enzyme counterscreen, fluorescence; shares compounds with FBA Mtb inh; inhibition, % at 1 µM; 5,600 tested, 81% active; in the data active = inhibition above about 10%
Numbers without * were called inactive; nt = no result shown; + = active, no number. Rule as the data show it, unless noted: active = inhibition above about 27%; inactive = the rest.

SMILES	Rv3671c protease	GDH-TPI counter-1	RecA intein inh	UGM FP inh	FBA Mtb inh	Mtb bLac sens	Mtb FBA confirm	GDH-TPI counter-2
COC(=O)[C@@]12CCCCN1[C@H](c1ccc(-c3ccc4c(c3)OCO4)cc1)[C@H]1C(=O)N(C)C(=O)[C@H]12	-11.0	0.9	nt	4.1	-2.8	-10.3	nt	nt
COc1cccc(C(O)c2nc(-c3cc(F)cc(F)c3)cs2)c1 (centres undefined)	nt	11.1	nt	nt	-1.4	nt	nt	nt
COc1ccccc1OCC(=O)N1CCN(S(=O)(=O)c2ccc(Cl)cc2)CC1	nt	-1.4	nt	nt	3.8	nt	nt	nt
CC1CN(C(=O)CSc2nc(N)c(NC(=O)c3ccc(C(F)(F)F)cc3)c(=O)[nH]2)CC(C)O1 (centres undefined)	nt	0.9	nt	nt	1.9	nt	nt	nt
CC(=O)C[C@H](O)CC(=O)[C@H]1OC(=O)CCCCCCCCc2ccccc21	-2.7	-8.5	nt	-1.5	-0.1	13.2	nt	nt
C/C(=N\NC(=O)c1ccccc1)c1cc2cc([N+](=O)[O-])ccc2oc1=O	-2.2	16.9	nt	5.1	-8.0	7.9	nt	nt
C=C(C)COc1ccc(-c2nc(N)ncc2-c2ccc(Cl)cc2)c(O)c1	-12.2	-5.5	12.4	0.5	-3.0	92.7	nt	nt
CC(C)(CO)NS(=O)(=O)c1ccc2c(c1)oc(=O)c1cc(S(=O)(=O)NC(C)(C)CO)ccc12	3.6	9.1	nt	-1.8	81.0*	-4.5	4.6	-10.0
COc1cccc2c(=O)c3c(oc12)CCCC3	nt	5.6	nt	nt	45.0*	nt	131.3*	93.5*
COc1ccc(Cl)cc1-c1nc(SCC(=O)NC(C)(C)C)n[nH]1	8.6	-8.2	-2.5	0.3	28.5*	-1.0	100.2*	93.5*
CCCN(C(=O)c1cc2c(s1)CCC2)c1c(N)n(Cc2ccccc2)c(=O)[nH]c1=O	6.8	0.0	5.6	-0.9	-4.5	0.2	nt	nt
c1ccc2nc(-c3nc4ccccc4o3)ccc2c1	-7.7	19.5	-0.9	0.7	69.2*	nt	117.9*	104.4*
C[C@H](O)[C@@H]1C(=O)N2CCc3c([nH]c4ccccc34)[C@@H]2C[C@@H]1N(C)C(=O)Nc1ccccc1	nt	-4.3	nt	nt	27.6*	nt	52.1*	41.5*
C[C@H](O)[C@@H]1C(=O)N2CCc3c([nH]c4ccccc34)[C@@H]2C[C@@H]1N(C)C(=O)c1ccco1	nt	nt	nt	nt	67.2*	nt	144.4*	132.4*
CCOC(=O)c1cc(-c2cccs2)nc2onc(C)c12	3.5	-6.2	-19.0	1.2	41.7*	6.3	81.8*	74.0*
COc1cc2c3c(c1)C(C)=CC(C)(C)N3C(=O)C2=O	-0.9	9.3	1.3	1.9	29.1*	6.2	-0.2	0.2
CCn1c(COc2ccc(Cl)cc2)nnc1SCc1ccc(C#N)cc1	0.6	4.2	0.0	0.6	1.0	21.2	nt	nt
Cc1nnc(NC(=O)COc2ccc3c(C)cc(=O)oc3c2)s1	1.9	9.8	1.5	3.2	40.2*	-8.1	191.6*	144.4*
C#CCn1cc(/C=C2\NC(=O)NC2=O)c2ccccc21	-6.3	14.7	7.3	3.9	-2.6	1.7	nt	nt
c1cncc(CNc2cccc(-c3nc4ccccc4[nH]3)c2)c1	4.4	7.8	2.0	1.6	47.8*	-1.5	0.2	-3.2
OCCn1nc2c3ccccc3nc-2n(-c2ccccc2)c1=S	-7.7	2.2	-1.8	-0.8	30.7*	-3.9	135.6*	116.4*
Cc1ccn2c(=O)c(NC(=O)c3cccs3)c(C)nc2c1	-1.1	22.1	-5.3	4.7	3.9	-10.8	nt	nt
CC(NC(=O)COC(=O)c1c[nH]c2ccccc12)c1ccccc1 (centres undefined)	-7.2	9.7	nt	-0.8	2.2	-5.9	nt	nt
O=C(N/N=C/c1ccc(Sc2ccccn2)o1)c1cccc([N+](=O)[O-])c1	2.3	24.8	-1.6	4.1	-4.6	nt	nt	nt
CSc1nsc(SC)c1CO	-2.1	-7.5	-2.0	-0.8	39.2*	3.1	2.1	-7.7
COc1ccc(N2CCN(S(=O)(=O)c3cc4c(cc3C)N(C(C)=O)CCO4)CC2)cc1	11.4	-10.1	-1.3	-4.4	0.0	-3.7	nt	nt
Cc1ccc(CNC(=S)Nc2ccc3c(c2)c(=O)n(C)n3Cc2cccc(C(F)(F)F)c2)cc1	nt	12.9	nt	nt	36.2*	nt	140.7*	100.7*
COc1cc(C(=O)NCCNc2nc3ccc(C)cc3cc2C#N)cc(OC)c1OC	3.6	4.6	-14.1	0.6	39.0*	-9.7	94.2*	79.6*
Cc1c(C)c2ccc(OCC(=O)N3CCN(C(=O)C4COc5ccccc5O4)CC3)cc2oc1=O (centres undefined)	-6.9	12.7	3.3	-0.8	65.5*	7.6	29.0*	17.1*
